# Experimental data published in PubChem BioAssay (Tox21).
# A number with no mark means an inactive call. Where a call stands in place of a potency, no number is given. Active and inactive are the calls of the source. Unless noted, the call rests on the fitted dose curve; in most records, active means well fitted curve in the direction sought with a large enough effect in the repeat runs; inconclusive means weak or mixed curves; inactive means no such curve, though single readings can be large; an effect the other way counts as inactive or inconclusive.
# Assays:
# [1] = qHTS assay to identify small molecule antagonists of the thyroid receptor (TR) signaling pathway - cell viability counter screen (AID 743064); further: nearly all actives have a fitted effect of over 50% in size; further: potency means the concentration at half of the fitted maximal effect
# Procedure, shortened: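 GH3.TRE-Luc rat pituitary cells carrying a TRE-luciferase reporter were treated with compound plus 1 nM T3 (final) for 23.5 h at 37 °C. Viability was then read in the same wells by CellTiter-Fluor fluorescence after a further 30 min.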
# [2] = qHTS assay to identify small molecule antagonists of the thyroid receptor (TR) signaling pathway (AID 743065); further: nearly all actives have a fitted effect of over 55% in size; further: potency means the concentration at half of the fitted maximal effect
# Procedure, shortened: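 GH3.TRE-Luc rat pituitary cells carrying two TR response elements driving luciferase were plated for 4 h, given compound plus 1 nM T3 (final), and incubated 23.5 h at 37 C. ONE-Glo luminescence measured reporter inhibition; CellTiter-Fluor fluorescence tracked cytotoxicity.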
# [3] = target: Estrogen receptor (Homo sapiens) (UniProt P03372); test: qHTS assay to identify small molecule agonists of the estrogen receptor alpha (ER-alpha) signaling pathway using the BG1 cell line (AID 743079); conditions: BG1Luc4E2 cells, ERE-luciferase agonist, 22 h; activation: at 70.3 µM (top of the series); further: nearly all actives have a fitted effect of over 20% in size; further: potency means the concentration at half of the fitted maximal effect
# Chain of Estrogen receptor (Homo sapiens) (P03372 whole entry, looked up): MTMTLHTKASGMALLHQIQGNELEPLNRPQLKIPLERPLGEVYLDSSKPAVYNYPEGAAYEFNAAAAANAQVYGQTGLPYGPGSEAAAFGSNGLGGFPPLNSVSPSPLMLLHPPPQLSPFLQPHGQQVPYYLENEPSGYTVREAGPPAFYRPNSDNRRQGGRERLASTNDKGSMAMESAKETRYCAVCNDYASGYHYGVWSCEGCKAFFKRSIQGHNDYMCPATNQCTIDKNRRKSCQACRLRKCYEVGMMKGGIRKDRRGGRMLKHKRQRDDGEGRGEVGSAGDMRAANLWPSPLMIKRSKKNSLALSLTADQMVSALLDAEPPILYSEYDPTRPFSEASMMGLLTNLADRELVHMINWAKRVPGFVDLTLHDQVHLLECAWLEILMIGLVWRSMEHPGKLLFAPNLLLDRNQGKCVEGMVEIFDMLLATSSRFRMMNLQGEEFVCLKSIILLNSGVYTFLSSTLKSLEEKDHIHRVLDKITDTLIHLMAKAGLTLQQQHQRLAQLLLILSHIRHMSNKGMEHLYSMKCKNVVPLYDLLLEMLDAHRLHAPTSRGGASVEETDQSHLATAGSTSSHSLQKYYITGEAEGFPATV
# [4] = qHTS assay to identify small molecule antagonists of the estrogen receptor alpha (ER-alpha) signaling pathway using the BG1 cell line (AID 743080; calls by dose curve; further: nearly all actives have a fitted effect of over 25% in size; further: potency means the concentration at half of the fitted maximal effect)
# Procedure, shortened: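 Antagonist mode: compounds in DMSO were pinned onto BG1-Luc-4E2 cells alongside 17beta-estradiol agonist, incubated 21.5 h, and ERE-driven luciferase measured with ONE-Glo. Cytotoxicity was multiplexed using CellTiter-Fluor fluorescence.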
# Aromatase (Homo sapiens) = Aromatase (Homo sapiens) (UniProt P11511); test: qHTS assay to identify aromatase inhibitors (AID 743083); further: nearly all actives have a fitted effect of over 55% in size; further: potency means the concentration at half of the fitted maximal effect
# Chain of Aromatase (Homo sapiens) (P11511 whole entry, looked up): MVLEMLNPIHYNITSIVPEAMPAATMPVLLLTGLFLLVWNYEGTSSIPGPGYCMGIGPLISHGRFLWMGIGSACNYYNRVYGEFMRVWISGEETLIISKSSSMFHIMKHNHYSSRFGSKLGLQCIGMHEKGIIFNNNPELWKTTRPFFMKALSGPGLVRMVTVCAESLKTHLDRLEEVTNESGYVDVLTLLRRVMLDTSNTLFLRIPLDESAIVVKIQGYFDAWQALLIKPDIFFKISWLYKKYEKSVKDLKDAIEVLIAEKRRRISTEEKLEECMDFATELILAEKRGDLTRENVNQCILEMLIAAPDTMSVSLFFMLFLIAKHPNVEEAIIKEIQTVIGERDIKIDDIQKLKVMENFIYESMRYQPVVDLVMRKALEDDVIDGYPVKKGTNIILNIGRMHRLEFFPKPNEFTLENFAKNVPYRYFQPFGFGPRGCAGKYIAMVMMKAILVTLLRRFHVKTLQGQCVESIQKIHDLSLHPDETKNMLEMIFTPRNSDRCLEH
# [5] = qHTS assay to identify small molecule phospholipidosis (PLD) inducers (AID 1259344; active means well fitted curve in the direction sought with a large enough effect; inconclusive means small, poorly fitted or top-dose-only effect, or another doubt; inactive means no such curve, though single readings can be large; an effect the other way counts as inactive or inconclusive)
# Procedure, shortened: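 Cells (HepG2, 900 per well) attach for 4 h, receive LipidTOX Red and compound together, incubate 24 h at 37 C, are fixed 30 min with paraformaldehyde/Hoechst, then imaged at one site per well.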
# [6] = qHTS assay to identify small molecule antagonists of the estrogen receptor alpha (ER-alpha) signaling pathway - cell viability counter screen (AID 743074; calls by dose curve; further: nearly all actives have a fitted effect of over 45% in size; further: potency means the concentration at half of the fitted maximal effect)
# [7] = target: Estrogen receptor (Homo sapiens) (UniProt P03372); test: qHTS assay to identify small molecule agonists of the estrogen receptor alpha (ER-alpha) signaling pathway (AID 743075; calls by dose curve; further: potency means the concentration at half of the fitted maximal effect)
# [8] = qHTS assay to identify small molecule antagonists of the estrogen receptor alpha (ER-alpha) signaling pathway using the BG1 cell line - cell viability counter screen (AID 743081);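 further: compound given together with 17beta-estradiol as the ER stimulus; nearly all actives have a fitted effect of over 45% in size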
# [9] = qHTS assay to identify aromatase inhibitors - cell viability counter screen (AID 743084);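 further: cells stimulated with testosterone during compound exposure; nearly all actives have a fitted effect of over 55% in size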; further: potency means the concentration at half of the fitted maximal effect
# [10] = target: Aryl hydrocarbon receptor (Homo sapiens) (UniProt P35869); test: qHTS assay to identify small molecule that activate the aryl hydrocarbon receptor (AhR) signaling pathway (AID 743085); further: nearly all actives have a fitted effect of over 15% in size; further: potency means the concentration at half of the fitted maximal effect;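 on activation: HG2L7.5c1 human HepG2 liver cells with stably integrated DRE-driven firefly reporter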
# Chain of Aryl hydrocarbon receptor (Homo sapiens) (P35869 whole entry, looked up): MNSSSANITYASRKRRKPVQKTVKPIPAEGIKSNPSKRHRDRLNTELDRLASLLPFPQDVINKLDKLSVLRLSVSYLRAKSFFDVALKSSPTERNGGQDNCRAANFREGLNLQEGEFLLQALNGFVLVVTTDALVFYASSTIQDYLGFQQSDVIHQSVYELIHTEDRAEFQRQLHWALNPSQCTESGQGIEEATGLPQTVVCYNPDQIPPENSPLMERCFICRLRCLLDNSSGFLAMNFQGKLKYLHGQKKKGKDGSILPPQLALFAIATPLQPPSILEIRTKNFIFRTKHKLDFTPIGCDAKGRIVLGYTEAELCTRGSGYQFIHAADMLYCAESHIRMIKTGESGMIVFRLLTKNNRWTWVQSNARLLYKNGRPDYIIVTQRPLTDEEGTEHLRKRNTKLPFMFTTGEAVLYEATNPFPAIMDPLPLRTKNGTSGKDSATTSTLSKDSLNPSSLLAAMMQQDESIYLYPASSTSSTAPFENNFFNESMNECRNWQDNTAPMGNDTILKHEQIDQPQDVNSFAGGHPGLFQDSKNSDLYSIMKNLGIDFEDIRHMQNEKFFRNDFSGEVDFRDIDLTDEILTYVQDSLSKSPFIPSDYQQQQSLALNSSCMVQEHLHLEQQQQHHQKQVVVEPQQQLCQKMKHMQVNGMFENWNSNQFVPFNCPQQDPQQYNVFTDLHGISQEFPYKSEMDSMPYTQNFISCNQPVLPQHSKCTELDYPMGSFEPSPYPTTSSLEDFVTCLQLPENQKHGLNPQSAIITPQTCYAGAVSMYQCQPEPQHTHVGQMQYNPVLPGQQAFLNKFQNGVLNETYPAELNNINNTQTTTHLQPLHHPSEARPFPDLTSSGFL
# Procedure, shortened: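 HepG2 cells (HG2L7.5c1) stably carrying a firefly luciferase reporter driven by 20 dioxin responsive elements were exposed to compound for 24 h at 37C after a 5 h settling period; luminescence rise (ONE-Glo) indicated activation.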
# [11] = qHTS assay to identify small molecule that activate the aryl hydrocarbon receptor (AhR) signaling pathway - cell viability counter screen (AID 743086); further: nearly all actives have a fitted effect of over 45% in size; further: potency means the concentration at half of the fitted maximal effect
# Procedure, shortened: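 HepG2-AhR-luc (HG2L7.5c1) cells, 4000/well, were preincubated 5 h at 37C, exposed to compound in qHTS format for 24 hr at 37C, then given CellTiter-Fluor for 30 min; viability was read as fluorescence in the reporter wells.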
# [12] = target: Peroxisome proliferator-activated receptor gamma (Homo sapiens) (UniProt P37231); test: qHTS assay to identify small molecule agonists of the peroxisome proliferator-activated receptor gamma (PPARg) signaling pathway (AID 743094; active means well fitted activation curve with a large enough effect in the signal ratio in the repeat runs, not every such curve was filed as active; inconclusive means weak or mixed curves, or effect the other way; inactive means no such curve, though single readings can be large or run the other way; the % refers to the signal ratio)
# Chain of Peroxisome proliferator-activated receptor gamma (Homo sapiens) (P37231 whole entry, looked up): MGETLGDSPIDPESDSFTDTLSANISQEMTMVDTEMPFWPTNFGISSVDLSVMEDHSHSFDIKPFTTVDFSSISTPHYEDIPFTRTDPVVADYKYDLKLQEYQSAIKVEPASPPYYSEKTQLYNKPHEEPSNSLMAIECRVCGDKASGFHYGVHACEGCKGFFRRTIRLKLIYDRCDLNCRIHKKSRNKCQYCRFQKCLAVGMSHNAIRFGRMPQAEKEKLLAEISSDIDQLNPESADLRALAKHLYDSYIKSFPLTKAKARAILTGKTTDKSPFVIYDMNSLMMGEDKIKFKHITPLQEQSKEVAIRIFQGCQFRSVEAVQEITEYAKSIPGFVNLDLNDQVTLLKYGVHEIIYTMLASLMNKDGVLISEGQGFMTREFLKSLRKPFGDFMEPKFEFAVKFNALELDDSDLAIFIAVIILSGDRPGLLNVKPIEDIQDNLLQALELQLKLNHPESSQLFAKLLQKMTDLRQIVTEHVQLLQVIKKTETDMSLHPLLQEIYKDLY
# Procedure, shortened: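 HEK293H PPARg-bla cells, 5 h settle at 37C/5% CO2; compound (DMSO) 17 h, 37C; B/G FRET substrate 1 h RT; fluorescence intensity read-out. qHTS format.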
# [13] = target: Estrogen receptor (Homo sapiens) (UniProt P03372); test: qHTS assay to identify small molecule antagonists of the estrogen receptor alpha (ER-alpha) signaling pathway (AID 743069; active means well fitted curve in the direction sought with a large enough effect in the signal ratio in the repeat runs, not every such curve was filed as active; inconclusive means weak or mixed curves, or effect the other way; inactive means no such curve, though single readings can be large or run the other way; the % refers to the signal ratio; further: potency means the concentration at half of the fitted maximal effect)
# Procedure, shortened: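 Screening used a UAS-driven beta-lactamase reporter integrated into HEK293 cells expressing ER-alpha, stimulated with 17beta-estradiol alongside test compounds over 18 hr at 37C; signal came from LiveBLAzer B/G FRET fluorescence.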
# [14] = test system: thyroid hormone receptor (rat, GH3 cells); test: qHTS assay to identify small molecule agonists of the thyroid receptor (TR) signaling pathway (AID 743066; calls by dose curve)
Structure (SMILES),Potency [1],Potency [2],Potency [3],Potency [4],Potency (Aromatase (Homo sapiens)),Potency [5],Potency [6],Potency [7],Potency [8],Potency [9],Potency [10],Potency [11],Potency [12],PLD induction [5],Potency [13],Potency [14]
CC[C@]1(O)CC2CN(CCc3c([nH]c4ccccc34)[C@@](C(=O)OC)(c3cc4c(cc3OC)N(C)[C@H]3[C@@](O)(C(N)=O)[C@H](O)[C@]5(CC)C=CCN6CC[C@]43[C@@H]65)C2)C1 (stereo partly drawn),0.335 µM (active),0.168 µM (active),inactive,0.15 µM (active),inactive,inactive,,,,,,,,,,
COc1ccc(C2NC(=S)N3C(c4ccc(OC)c(OC)c4)NC(=S)N23)cc1OC (stereo not drawn),0.188 µM (active),0.0841 µM (active),inactive,,0.168 µM (active),,inactive,inactive,inactive,0.188 µM (active),inactive,0.211 µM (active),inactive,-4.32% [at 7.66 µM],,
COC(=O)C1=C(C)NC(C)=C(C(=O)O[C@H]2CCN(Cc3ccccc3)C2)[C@H]1c1cccc([N+](=O)[O-])c1,13.3 µM (active),18.8 µM (active),inactive,,inactive,inactive,inactive,inactive,,,inactive,29.8 µM (active),,,26.8 µM [inhibitor] (active),
O=C(Nc1ccc(Br)cc1)c1cc(Br)c(Br)s1,18.8 µM (active),13.3 µM (active),,,inactive,inactive,,inactive,inactive,inactive,16.8 µM (active),,inactive,,,
Cc1c(N)nc(C(CC(N)=O)NCC(N)C(N)=O)nc1C(=O)NC(C(=O)NC(C)C(O)C(C)C(=O)NC(C(=O)NCCc1nc(-c2nc(C(=O)NCCCN[C@@H](C)c3ccccc3)cs2)cs1)C(C)O)C(O[C@@H]1O[C@@H](CO)[C@@H](O)[C@H](O)[C@@H]1O[C@H]1O[C@H](CO)[C@@H](O)[C@H](OC(N)=O)[C@@H]1O)c1cnc[nH]1 (stereo partly drawn),1.68 µM (active),3.76 µM (active),,,,,inactive,,inactive,,,inactive,,1.81% [at 7.66 µM],,inactive
C=C1/C(=C\C=C2/CCC[C@]3(C)[C@@H]([C@H](C)OCCC(C)(C)O)CC[C@@H]23)C[C@@H](O)C[C@@H]1O,inactive,37.6 µM (active),,,inactive,inactive,inactive,,,inactive,,,inactive,,,inactive
C[C@@H]1C[C@H]2C3C[C@H](F)C4=CC(=O)C=CC4(C)[C@@]3(F)[C@@H](O)CC2(C)[C@@]1(O)C(=O)COC(=O)C(C)(C)C (stereo partly drawn),inactive,,inactive,,inactive,inactive,inactive,inactive,inactive,inactive,,inactive,inactive,,,inactive
CCCC(=O)Nc1ncnc2c1ncn2[C@@H]1O[C@@H]2COP(=O)(O)O[C@H]2[C@H]1OC(=O)CCC,inactive,inactive,,,inactive,inactive,inactive,,inactive,inactive,,inactive,,,,inactive
CCCC1([C@H](O)C/C=C/[C@H]2[C@H](O)CC(=O)[C@@H]2CCCCCCC(=O)OC)CCC1,29.8 µM (active),26.6 µM (active),inactive,inactive,,,inactive,,inactive,,inactive,,,0.112% [at 7.66 µM],,
CC(=O)O[C@H]1CC[C@@]2(C)C(=CC[C@H]3[C@@H]4CC[C@H](C(C)=O)[C@@]4(C)CC[C@@H]32)C1,inactive,inactive,,inactive,inactive,,,16.9 µM [inconclusive] (active),inactive,inactive,inactive,inactive,,6.8% [at 7.66 µM],,inactive
C/C=C1\NC(=O)[C@H]2CSSCC/C=C/[C@H](CC(=O)N[C@H](C(C)C)C(=O)N2)OC(=O)C(C(C)C)NC1=O (stereo partly drawn),0.0119 µM (active),0.0168 µM (active),,0.0531 µM (active),0.0094 µM (active),inactive,6.74 µM (active),15.1 µM [inconclusive] (active),,13.3 µM (active),inactive,15 µM (active),,,,
O=P(O)(O)C(Sc1ccc(Cl)cc1)P(=O)(O)O,inactive,inactive,,,inactive,inactive,inactive,,,inactive,inactive,inactive,inactive,,,inactive
CN1[C@@H]2CCC[C@H]1CC(NC(=O)c1nn(C)c3ccccc13)C2 (stereo partly drawn),inactive,,inactive,inactive,inactive,inactive,inactive,inactive,inactive,,,inactive,inactive,,inactive,inactive
CC(=O)O[C@H]1CC[C@@]2(C)C(=CC[C@@H]3[C@@H]2CC[C@]2(C)C(c4cccnc4)=CC[C@@H]32)C1,29.8 µM (active),,29.8 µM (active),inactive,inactive,inactive,inactive,13.4 µM [activator] (active),inactive,inactive,,inactive,inactive,,,inactive
N[C@H](CCC(=O)O)C(=O)O,inactive,,inactive,inactive,inactive,,inactive,inactive,inactive,inactive,inactive,inactive,inactive,0.563% [at 7.66 µM],,inactive
CCCCCCCCCCCCCCCCCC(=O)[O][Al],inactive,,inactive,,inactive,inactive,,inactive,inactive,inactive,inactive,inactive,,,inactive,inactive
CS(=O)(=O)OCCCNCCCOS(C)(=O)=O,inactive,inactive,,,inactive,inactive,inactive,,,inactive,inactive,inactive,,,,inactive
